Measurements reported in PubChem BioAssay (Tox21).
Records with an inconclusive call do not appear. Values without a mark were called inactive. Active and inactive are the calls of the source. Calls follow the shape of the dose curve; as a rule, active = well fitted activation curve with a large enough effect in the repeat runs; inconclusive = weak or mixed curves; inactive = no such curve, though single readings can be large or run the other way.

Test: qHTS assay for small molecules that induce genotoxicity in human embryonic kidney cells expressing luciferase-tagged ATAD5 (AID 651632); also: nearly all actives have a fitted effect of over 15% in size
Conditions: HEK293T ATAD5-luciferase induction, 16 h; series mostly up to 83.3 µM; activation: at the top concentration
From the text: U.S. Tox21 Program National Center for Advancing Translational Sciences [NCATS] NIH Chemical Genomics Center [NCGC] U.S. Environmental Protection Agency [EPA] National Institutes of Environmental Health Sciences [NIEHS] National Toxicology Program [NTP] U.S. Food and Drug Administration [FDA] Tox21 Assay Overview: As cancer cells divide rapidly and during every cell division they need to duplicate their genome by DNA replication. The failure to do so results in the cancer cell death. Based on this concept, many chemotherapeutic agents were developed but have limitations such as low efficacy and severe side effects etc. A new cell based assay was developed to find the compounds that effectively block DNA replication either by directly damaging DNA or by inhibiting other cellular mechanisms. Enhanced Level of Genome Instability Gene 1 (ELG1; human ATAD5) protein levels increase in response to various types of DNA damage. Using a luciferase reporter-gene tagged with ATAD5, a cell-based assay [developed by Kyungjae Myung, NHGRI, NIH] was used to measure the induction of ATAD5 in human embryonic kidney cells (HEK293T). So, increase in luciferase activity can be used to identify the compounds that cause genetic stress.
Tox21 Assay Protocol Summary: For genotoxicity screening, 2,000 cells in 5 uL/well were dispensed into white, solid-bottom 1536-well plates using a Multidrop Combi (Thermo Scientific) dispenser. Following transfer of 23 nL compound or DMSO vehicle by a pin tool, the plates were incubated 16 hr at 37C and 5% CO2. 5 ul Amplite (AAT Bioquest, Inc.) was then added to each plate and following 30 min incubation at room temperature, luciferase activity was quantified on a ViewLux CCD-based plate reader.
% is scaled to controls: 0 for no effect and ±100 for the full control effect; potency is read from the fitted curve at half-maximal effect.

Compound	activation	Potency
Cc1c(C(=O)NCCO)[n+](=O)c2ccccc2n1[O-]	0.827%	
CC(=O)Nc1ccc(C)c(Cl)c1	3.08%	
O=C(O)CN(CCN(CC(=O)O)CC(=O)O)CCN(CC(=O)O)CC(=O)O		26.6 µM (active)
CCCCNc1ccc(C(=O)OCCN(CC)CC)cc1	2.83%	
O=C(O)[C@@H](O)[C@H](O)[C@H](O)[C@@H](O)C(=O)O	2.05%	
O=C1CCCCCCCCCCC(=O)OCCO1	-2.3%	
CCC(=O)O[C@]1(C(=O)SCF)[C@H](C)C[C@H]2[C@@H]3C[C@H](F)C4=CC(=O)C=C[C@]4(C)[C@@]3(F)[C@@H](O)C[C@@]21C	4.3% [at 39.1 µM]	
CCCCNCCCC	1.96%	
CCN[C@H]1CN(CCCOC)S(=O)(=O)c2sc(S(N)(=O)=O)cc21	-0.774% [at 39.1 µM]	
Oc1ccccc1F	2.5%	
COc1ccccc1N1CCN(CCCNc2cc(=O)n(C)c(=O)n2C)CC1		inactive
CCN(CCCc1ccccc1)CCCc1ccccc1	-4.1% [at 39.1 µM]	
OCCN(CCO)CCN(CCO)CCO	0.42%	
CN(C)C(=O)NC1(c2ccccc2)CCN(CCC[C@]2(c3ccc(Cl)c(Cl)c3)CCCN(C(=O)c3ccccc3)C2)CC1	-2.05% [at 39.1 µM]	
Cc1c[nH]c(=S)[nH]c1=O	2.39%	
COC(=O)N[C@H](C(=O)N[C@@H](Cc1ccccc1)[C@@H](O)CN(Cc1ccc(-c2ccccn2)cc1)NC(=O)[C@@H](NC(=O)OC)C(C)(C)C)C(C)(C)C	-1.62%	
C=CC1CO1 (stereo not given)	-0.761% [at 95.3 µM]	
CCCCCCCCCCCCCCCCOP(=O)([O-])OCC[N+](C)(C)C	-3.64%	
COc1ccc(S(=O)(=O)Nc2nnc(CC(C)C)s2)cc1		inactive
O=[N+]([O-])c1nccn1CO[C@@H](CO)[C@H](O)CO	4.54%	

Compound	activation	Potency
CC(C)(C)C1CCCCC1=O (stereo not given)	-2.76%	
OCC(CBr)(CBr)CBr	-1.58%	
NC(=O)Cc1cccc(C(=O)c2ccccc2)c1N	-1.4%	
CCOc1ccc(NS(=O)(=O)c2ccc(N)cc2)nn1	3.01%	
FC(F)(F)C(F)(F)C(F)(F)C(F)(F)C(F)(F)C(F)(F)C(F)(F)C(F)(F)Br	3.23%	
CC(C)C(=O)OC/C=C/c1ccccc1	-1.02%	
CN1CCN(C2=Nc3cc(F)ccc3Cc3ccccc32)CC1	-6.9%	
CC(C)CC(=O)OCc1ccccc1	-0.738%	
CN(C)Cc1ccccc1		inactive
CS(=O)(=O)c1ccc([C@@H](O)[C@@H](CF)NC(=O)C(Cl)Cl)cc1	-2.95% [at 39.1 µM]	
CCN(CC)CCOc1ccc(Cc2ccccc2)cc1	-6.07%	
CCCCC(CC)COC(=O)COc1cc(Cl)c(Cl)cc1Cl (stereo not given)	2.15%	
CC(=O)N[C@@H](CC(C)C)C(=O)O	3.32%	
O=C(O)c1ccccc1Nc1cc(Cl)ccc1C(=O)O	3.58%	
CCCCNc1cc(C(=O)O)cc(S(N)(=O)=O)c1Oc1ccccc1	-3.08% [at 39.1 µM]	
COc1ccc2nc(NC(=O)Nc3ccccc3)sc2c1		0.75 µM (active)
C[C@@H]1CN(c2c(F)c(N)c3c(=O)c(C(=O)O)cn(C4CC4)c3c2F)C[C@H](C)N1	1.54%	
Cc1ccc([N+](=O)[O-])cc1Cl	-0.659% [at 95.3 µM]	
CN1C(=O)CC(c2ccccc2)C1=O (stereo not given)	-1.05%	
C[C@@H](N)C(=O)O	-6.92%	
